Laboratory results: PubChem BioAssay (NCATS)
Values joined by “and” are separate entries in the source; they are usually repeats but may differ in a detail not shown here. Identical values can stand only once. Inconclusive results are not listed. Unmarked numbers belong to inactive results. Active and inactive are the calls of the source. The call rests on the fitted dose curve; in most records, active means well fitted inhibition curve with a large enough effect; inconclusive means small, poorly fitted or top-dose-only effect; inactive means flat fitted curve, though single readings scatter.

Target: Voltage-gated inwardly rectifying potassium channel KCNH2 (Homo sapiens) (UniProt Q12809)
Sequence (Q12809 whole entry, looked up): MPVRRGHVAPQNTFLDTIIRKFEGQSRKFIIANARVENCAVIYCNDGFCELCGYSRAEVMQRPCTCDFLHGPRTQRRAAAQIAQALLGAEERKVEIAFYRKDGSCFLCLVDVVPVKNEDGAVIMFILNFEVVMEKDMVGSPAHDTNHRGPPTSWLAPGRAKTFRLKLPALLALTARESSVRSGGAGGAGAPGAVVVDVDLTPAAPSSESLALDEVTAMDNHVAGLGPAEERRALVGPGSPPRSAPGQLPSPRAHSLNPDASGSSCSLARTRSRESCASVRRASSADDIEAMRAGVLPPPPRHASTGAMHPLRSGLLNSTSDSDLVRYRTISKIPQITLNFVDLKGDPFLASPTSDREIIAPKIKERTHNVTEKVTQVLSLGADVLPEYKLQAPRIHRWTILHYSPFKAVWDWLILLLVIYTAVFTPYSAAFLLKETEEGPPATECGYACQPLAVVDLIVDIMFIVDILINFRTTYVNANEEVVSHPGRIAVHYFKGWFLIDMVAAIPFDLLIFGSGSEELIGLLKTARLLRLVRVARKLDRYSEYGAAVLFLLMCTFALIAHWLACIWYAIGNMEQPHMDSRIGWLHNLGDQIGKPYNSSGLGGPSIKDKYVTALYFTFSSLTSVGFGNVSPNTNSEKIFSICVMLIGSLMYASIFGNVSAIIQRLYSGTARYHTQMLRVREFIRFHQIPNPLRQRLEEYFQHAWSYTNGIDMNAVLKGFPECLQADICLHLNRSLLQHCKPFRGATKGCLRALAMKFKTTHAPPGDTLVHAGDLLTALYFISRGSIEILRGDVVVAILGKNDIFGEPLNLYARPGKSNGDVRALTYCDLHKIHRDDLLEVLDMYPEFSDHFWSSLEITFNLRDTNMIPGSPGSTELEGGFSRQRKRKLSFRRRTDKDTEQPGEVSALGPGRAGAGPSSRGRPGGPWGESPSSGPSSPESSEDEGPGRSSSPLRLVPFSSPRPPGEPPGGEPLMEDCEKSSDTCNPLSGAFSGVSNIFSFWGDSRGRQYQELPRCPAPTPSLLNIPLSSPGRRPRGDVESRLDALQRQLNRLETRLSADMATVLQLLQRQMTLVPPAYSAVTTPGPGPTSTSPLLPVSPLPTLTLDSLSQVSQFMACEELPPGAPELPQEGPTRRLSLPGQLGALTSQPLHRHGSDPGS
Experiment: qHTS Assay for Small Molecule Inhibitors of the Human hERG Channel Activity (AID 588834);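 further: lower thallium flux fluorescence means stronger hERG block; nearly all actives have a fitted effect of over 50% in size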; on activity change, negative = inhibition: top concentration of the series differs between compounds
Details: U2OS BacMam hERG, FluxOR thallium flux fluorescence; series mostly up to 46.1 µM; activity change, negative = inhibition: at the top concentration
Method in brief: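 hERG-BacMam U2OS, 2000 cells/well; 0.7X FluxOR loading 1 hr RT dark; cpd ~10 min 37 °C; stim buffer; FDSS fluorescence 2 min @ 1 s; AC50 Hill fit.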
On the % scale 0 is the no-effect control and ±100 the full control effect; potency means the concentration at half of the fitted maximal effect.

Structure (SMILES)	activity change, negative = inhibition	Potency
CC(C)(C)c1onc(OCP(=O)(O)O)c1CC(N)C(=O)O (stereo unspecified)	3.41%	
CCN(CC)C(C)CN1c2ccccc2Sc2ccccc21 (stereo unspecified)		7.94 µM (active)
N=c1c[n+](N2CCOCC2)[n-]o1	-0.0317%	
O=c1[nH]c(=O)c2[nH]c(=O)[nH]c2[nH]1	12.3%	
NC1CCN(c2cccc(Cl)n2)CC1		inactive
CC(CN(C)C)CN1c2ccccc2CCc2ccccc21 (stereo unspecified)		7.08 µM (active)
NC(N)=NCCC[C@H](N)C(=O)O	-28.3%	
CCCn1cnc2c1c(=O)n(CCCCC(C)=O)c(=O)n2C		inactive
CCN(CC)CCCC(C)Nc1c2ccc(Cl)cc2nc2ccc(OC)cc12 (stereo unspecified)		14.1 µM (active) and 11.2 µM (active)
COc1cc(C)c(Cc2cnc(N)nc2N)cc1OC	9.29%	
COc1ccc2[nH]c(S(=O)Cc3ncc(C)c(OC)c3C)nc2n1 (stereo unspecified)	4.24%	
CC(C)NC[C@H](O)c1ccc(O)c(O)c1		inactive
O=C1N=C(O)CN1/N=C/c1ccc(-c2ccc([N+](=O)[O-])cc2)o1		inactive
OCc1cc(C(O)CNCCCCCCOCCCCc2ccccc2)ccc1O (stereo unspecified)		4.47 µM (active) and 3.55 µM (active)
CCN(CC)CCNC(=O)c1cc(Cl)c(N)cc1OC		inactive
